# Assay outcomes from PubChem.
# HIV RNase H inh-1 = inhibitors of HIV-1 reverse transcriptase RNase H; P04585; RT-RNase H RNA/DNA duplex cleavage, fluorescence; inhibition, % at 10 µM; hit rate 1.9% among 65,000; AID 565; in the data active means inhibition above about 50%
# HIV RNase H inh-2 = confirmation of HIV-1 reverse transcriptase RNase H inhibitors. shares compounds with HIV RNase H inh-1. Recombinant RT RNase H, fluorescent RNA/DNA duplex cleavage. inhibition, % at 10 µM. hit rate 39% among 1,000; in the data active means inhibition above about 48%; inconclusive means no clear call, values can overlap the other calls
# An asterisk follows results filed as active; ? = inconclusive. The entries come from a sample that favours hits as a whole.
SMILES,HIV RNase H inh-1,others
CSc1nc2sc3c(c2c2nnnn12)CCCC3,51.1*,HIV RNase H inh-2=33.4
CSc1nc(N(CCO)CCO)c2sc3nc(-c4ccco4)c4c(c3c2n1)CCC4,56.4*,HIV RNase H inh-2=16.1
OC1CC(c2ccco2)NC2(CCCCC2)C1 (stereo not given),4.5,
CCn1c(-c2ccc(F)cc2)n[nH]c1=S,-2.1,
COc1ccc(OC)c(NC(=O)c2cc(-c3cc(Cl)ccc3O)n[nH]2)c1,24.4,
O=c1c2ccccc2nc2n1CCCCN2,-1.2,
Cc1cc(C)n(C(=O)CSc2nnc(SCC(=O)n3nc(C)cc3C)s2)n1,4.1,
CC(C)c1ccc2oc(=O)cc(CN3CCN(c4ccc(F)cc4)CC3)c2c1,42.3,
CS(=O)(=O)c1ccc2nc(NC(NC(=O)c3ccco3)(C(F)(F)F)C(F)(F)F)sc2c1,-23.9,
O=C(Cn1c(=O)n(-c2ccccc2)c(=O)n1CC(=O)N1CCCCC1)N1CCCCC1,-3.5,
Cc1nc(SCC(=O)NCc2ccco2)c2c3c(sc2n1)CCCC3,-43.1,
CCOC(=O)N(c1ccccc1)P1(=S)OCCO1,88.4*,HIV RNase H inh-2=57.5*
CCOC(=O)CSC1=C(C#N)C(c2ccccc2F)C(C(C)=O)=C(C)N1 (stereo not given),0.6,
COc1ccc(-n2ncc3c(N4CCCCC4)ncnc32)cc1,-11.9,
COc1cc(C(c2nnnn2C2CCCC2)N2CCc3ccccc3C2)ccc1O (stereo not given),50.7*,HIV RNase H inh-2=22.2
N#CCCN1CCN(S(=O)(=O)c2ccc(S(=O)(=O)NC3CCCC3)cc2)CC1,-8.4,
O=C(CCCN1C(=O)CSc2ncccc21)N1CCN(Cc2ccccc2)CC1,-4.2,
COc1ccc(-c2nc3ccccc3s2)cc1O,-20.8,
CCCCCSc1nc2c(c(=O)[nH]c(=O)n2C)n1C,-28.7,
COc1cccc(-c2nnc(NC(=O)c3cccc(F)c3)o2)c1,-0.6,
COc1ccc(C2C(C#N)=C(N)OC3=C2C(=O)CC(C)(C)C3)c(OC)c1OC (stereo not given),-8.6,
c1ccc2c(c1)oc1c(N3CCN(Cc4ccc5c(c4)OCO5)CC3)ncnc12,-9.0,
COC(=O)C(CC(=O)c1ccc(Br)cc1)n1ccnc1 (stereo not given),79.2*,HIV RNase H inh-2=36.2
O=C(CN1C(=O)c2ccccc2S1(=O)=O)Nc1cccnc1,-5.3,
CCOc1nnnc2c1sc1nc(N3CCOCC3)c3c(c12)CC(C)(C)OC3,-3.8,
SMILES,HIV RNase H inh-1,others
O=C(O)Cn1nc(C(F)(F)F)c2c1CCC2,2.7,
CC1(C)C(=O)C2(CCCC2)C(=O)OC1c1ccco1 (stereo not given),-4.2,
Cc1noc(C(=O)Nc2sc3c(c2C#N)CCC3)c1Cl,66.6*,HIV RNase H inh-2=8.9
O=C(NC1CCCC1)c1ccc2nc[nH]c2c1,-5.4,
COC(=O)c1ccccc1NC(=O)CN(C)S(=O)(=O)c1cc(C)ccc1OC,0.9,
COC(=O)C(C)Sc1nnc2n(-c3cccc(C)c3)c(=O)c3c4c(sc3n12)CCCC4 (stereo not given),17.0,
O=C(CN1CCOc2ccccc21)NC1CCCCCCC1,-6.8,
CC(C(N)=O)N1C(=O)C2C3C=CC(C3)C2C1=O (stereo not given),-3.6,
CCOC(=O)c1c(-c2ccc(C)s2)csc1NC(=O)c1ccco1,13.2,
C[C@@](Cc1ccc(O)c(O)c1)(NN)C(=O)O,3.3,
CCOC(=O)C1=C(N)n2c(s/c(=C\c3cccs3)c2=O)=C(C(=O)OCC)C1c1cccs1 (stereo not given),21.0,
CCCCN(C)CCNC(=O)Cn1ncc2c(=O)oc3ccc(C)cc3c21,-10.5,
CC(=O)c1ccc(Oc2ncnc3sccc23)c(CN2CCOCC2)c1,-10.7,
Cn1cnnc1SCC(=O)c1cc2ccccc2oc1=O,15.3,
C=CCOC(=O)C1=C(C)NC(SCC(=O)Nc2ccc(C)c(Cl)c2)=C(C#N)C1c1ccco1 (stereo not given),94.2*,HIV RNase H inh-2=85.5*
CCN(C(=O)c1cn(C)c(=O)c2cc(OC)c(OC)cc12)c1cc(OC)ccc1OC,-3.6,
CCOC(=O)c1c(C)oc2c1c(C(c1ccncc1)N1CCOCC1)c(O)c1ccccc12 (stereo not given),68.2*,HIV RNase H inh-2=5.6
CC1(C)C(c2ccccc2)=[N+]([O-])CN1O,-2.6,
CCn1cc(Br)c(C(=O)Nc2cccc(SC)c2)n1,-22.6,
CC1CCN(S(=O)(=O)c2cn(CC(=O)N3CCN(C)CC3)c(=O)c3ccccc23)CC1,-12.3,
Oc1ccc(C(c2nnnn2C2CCCC2)N2CCc3ccccc3C2)cc1 (stereo not given),11.0,
CN(C)c1cccc(C(=O)Nc2cccc(F)c2)c1,80.1*,HIV RNase H inh-2=84.9*
Cc1noc(C)c1C(=O)OC(C(=O)NC1CCCC1)c1ccc(F)cc1 (stereo not given),1.6,
COc1cccc(-c2cc(C(=O)Nc3ccccc3SC)no2)c1,9.5,
O=C(Cn1c(=O)sc2ccccc21)Nc1ccc(S(=O)(=O)N2CCCC2)cc1,7.8,
SMILES,HIV RNase H inh-1,others
O=C(CCCC(=O)N(CC(=O)NC1CCCCC1)Cc1ccc2c(c1)OCO2)Nc1ccccn1,-5.0,
O=C1CC(c2ccc(Cl)c(Cl)c2)CC(O)=C1C=NCCN1CCNCC1 (stereo not given),-0.7,
COc1ccc(-n2nc3cc(C)c(NC(=O)CC(C)C)cc3n2)cc1,65.2*,HIV RNase H inh-2=60.9*
O=C1CCC(=O)N1c1ccccc1-c1ccccc1,-11.3,
C/C=C/CSc1nc2c(c(=O)[nH]c(=O)n2C)n1C(C)C,-13.1,
CCOc1ccc2[nH]c(=O)c(CN(CCc3ccccc3)C(=O)c3cnccn3)cc2c1,-18.1,
Cc1ccc(-c2csc(NC(=O)c3cccc(N4C(=O)CCC4=O)c3)n2)o1,57.5*,HIV RNase H inh-2=24.2
COc1ccc(N2CCN(Cc3cc(=O)oc4cc5c(cc34)CCCC5)CC2)cc1,81.5*,HIV RNase H inh-2=62.7*
COc1ccc(C(=O)Nc2ccccc2NC(=O)c2ccco2)cc1OC,-1.7,
CN1CC(=O)NC1=NC(=O)C12CC3CC(CC(C3)C1)C2,-3.5,
Cc1ccc(NC(=O)CSC2=C(C#N)C(c3ccco3)C3=C(CCCC3=O)N2)cc1 (stereo not given),9.3,
CN(C)CCN1C(=O)C(=O)/C(=C(/O)c2ccc(OCc3ccccc3)cc2)C1c1ccncc1 (stereo not given),-8.8,
Cc1nnc(SCc2ccc(Cl)cc2)n1CC1CCCO1 (stereo not given),-4.7,
O=C(CSc1nnnn1-c1ccccc1)Nc1nsc(-c2ccc(Cl)cc2)n1,65.4*,HIV RNase H inh-2=58.2*
CC(=O)C1=C(C)NC(SCC(=O)c2ccc(F)cc2)=C(C#N)C1c1ccco1 (stereo not given),-7.0,
CC1(C)Cc2c(C#N)c(N)sc(=S)c2CO1,82.2*,HIV RNase H inh-2=40.2
O=C(NCc1ccc2c(c1)OCO2)c1nnc(Cc2ccc(Cl)cc2)o1,-3.5,
CCOC(=O)c1ccccc1NC(=O)CN(c1ccccc1)S(=O)(=O)N(C)C,-14.2,
O=C(Nc1ccc2nc(-c3ccco3)c(-c3ccco3)nc2c1)N1CCCCCC1,96.5*,HIV RNase H inh-2=52.7*
CCCCC(=O)Nc1cccc(-c2nn3c(C)nnc3s2)c1,-5.3,
COc1ccc(N(CC(=O)NCc2cccs2)S(=O)(=O)c2cccnc2)cc1,1.1,
CCNc1ccc(C(=O)OCC)cc1NC(=O)c1cccc(S(=O)(=O)N2CCOCC2)c1,4.2,
COC(=O)c1sc(NC(=O)c2ccco2)nc1C,3.5,
Cc1cccc(C)c1NS(=O)(=O)c1c(C)[nH]c(=O)[nH]c1=O,9.8,
Cc1ccc2oc(=O)c3cc(C(=O)N4CCN(C(=O)c5ccco5)CC4)sc3c2c1,-18.7,
COc1ccc(-c2nn3c(COc4ccccc4)nnc3s2)cc1OC,68.0*,HIV RNase H inh-2=10.6
Nc1c(C(=O)NC2CCCC2)sc2nc(-c3cccs3)ccc12,-4.3,
